# From PubChem BioAssay
# An excerpt weighted towards active compounds, which were near 6.1% of everything screened.
# D1 antag: antagonists of human D1 dopamine receptor; P21728; activity change, negative = inhibition, % at 10 µM; HEK293 TREx D1 cells, calcium flux, dopamine EC80; active compounds read low; 3.2% of 360,000 active; in the data active = activity change below about -30%
#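 HEK293 T-REx cells expressing inducible, force-coupled D1 receptor; no-wash Ca dye, 30–90 min RT. Cmpd → 180 s read at 1 Hz → EC80 DA → 180 s read.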
# D1 PAM: enhances dopamine response at the human D1 receptor; AID 504651; HEK293 TREx D1 cells, calcium flux, dopamine EC20 potentiation; potentiation, % at 10 µM; 0.036% of 360,000 active; P21728; in the data active = potentiation above about 30%
# D3 ag: agonists of human D3 dopamine receptor | D3R DiscoveRx beta-arrestin cells, luminescence, 90 min | max activation, % | 0.58% of 410,000 active | AID 652048; in the data active = max activation above about 30%
# Target sequence (P35462 whole entry, looked up): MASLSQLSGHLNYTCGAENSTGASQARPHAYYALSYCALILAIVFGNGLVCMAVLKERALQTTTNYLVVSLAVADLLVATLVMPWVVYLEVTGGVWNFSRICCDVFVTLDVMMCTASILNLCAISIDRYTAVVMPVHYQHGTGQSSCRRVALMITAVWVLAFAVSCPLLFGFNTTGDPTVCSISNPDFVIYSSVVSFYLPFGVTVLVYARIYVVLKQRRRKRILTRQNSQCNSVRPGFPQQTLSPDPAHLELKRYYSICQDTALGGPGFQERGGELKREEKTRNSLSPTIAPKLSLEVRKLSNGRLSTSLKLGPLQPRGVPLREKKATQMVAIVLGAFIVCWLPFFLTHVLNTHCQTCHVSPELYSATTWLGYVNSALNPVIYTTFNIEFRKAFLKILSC
#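 Agonist-mode cell screen: cells plated at 1500/well and incubated overnight at 37 °C, then exposed to library compounds for 90 min at 37 °C. Detection reagent was added for 30–60 min at room temperature, and luminescence was read.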
# D3 antag: antagonists of human D3 dopamine receptor. D3R cells, DiscoveRx beta-arrestin luminescence, antagonist mode; active compounds read low. 2.5% of 360,000 active. max response, negative = inhibition, %. AID 652054; in the data active = max response below about -50%; inconclusive = no clear call, values can overlap the other calls
#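 Cells plated overnight at 1500 cells/well, then exposed to library compounds with dopamine controls for 90 minutes at 37 degrees C. DiscoveRx reagent added for 30–60 minutes at room temperature; luminescence read, quantitative HTS format.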
# D1 ag: activates the human D1 dopamine receptor; HEK293 T-REx D1 cells, calcium flux, agonist mode; activation, % at 2 µM; 1% of 360,000 active; in the data active = activation above about 30%
#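 Tetracycline-induced HEK293 TREx D1 cells, force-coupled to calcium signalling, were dye-loaded with a no-wash calcium kit. Compound was pin-added after a 10 s baseline. Fluorescence was read kinetically at 1 cycle/s for 180 s, with calcium rises flagged as agonism.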
# Hits are given with their value; – = inactive; ? = inconclusive; · = no result shown.
SMILES,D1 antag,D1 PAM,D3 ag,D3 antag,D1 ag
CN(CCc1ccccn1)Cc1ccc(Cl)c(Cl)c1,–,–,–,-51.3,–
O=C(NCCCN1CCCCC1)C1CCN(S(=O)(=O)N2CCC3(CC2)OCCO3)CC1,–,–,–,–,–
O=C(c1ccc(F)cc1)C1CCN(C(=S)NCC2CCCO2)CC1 (stereo unspecified),-35.3,–,–,–,–
Cc1ccc2c(c1)C(c1ccncc1)=NNC(c1ccc(F)cc1)=N2,-38.6,–,–,–,–
CCCN(CCC)c1ccc(/C=C/c2ccc3cc(OCC)ccc3n2)cc1,–,–,–,–,32.8
O=C(O)CCCC/C=C(\c1ccccc1)c1cccnc1,·,·,–,·,·
N#CC(C(=O)NC1CCCCC1)c1nc2ccccc2nc1N1CCOCC1 (stereo unspecified),–,–,·,·,–
COc1cc(C(=O)NCC(c2cccs2)S(=O)(=O)c2ccc(F)cc2)cc(OC)c1OC (stereo unspecified),·,–,–,·,–
C=CCN(CC(=O)NCc1ccc(F)cc1)C(=O)c1csnn1,-35,–,–,–,–
CN1C(=O)c2cccc3c(N(C)C)ccc(c23)C1=O,–,–,–,–,60
Cc1ccc(CC(=O)Nc2cccc([N+](=O)[O-])c2)cc1,–,–,–,–,–
O=C(CCCCCCCC(=O)c1ccccc1)c1ccccc1,–,–,–,–,–
CN(C)CCN(C(=O)c1ccc2ccccc2c1)c1nc2cc3c(cc2s1)OCCO3,–,–,–,–,–
C/C(CCc1ccco1)=N\NC(=O)CNc1c(Br)cc(Br)cc1Br,-44,–,–,–,–
Cc1ccc2cc(C#N)c(NCc3ccccc3)nc2c1,-33,–,–,–,–
CCOC(=O)N1CCC(NC(=O)c2ccc3c(c2)N(Cc2ccc(F)cc2)C(=O)c2ccccc2S3=O)CC1 (stereo unspecified),–,–,–,·,–
CCN1CCN(CCC(=O)Nc2cc(C)ccc2C)CC1,–,–,–,–,–
CN1CCOc2ccc(S(=O)(=O)N3CCN(S(=O)(=O)c4c(F)cccc4F)CC3)cc21,–,–,·,·,–
COc1ccc(CCNC(=O)c2ccc(OC)c(OC)c2)cc1OC,–,–,–,–,–
CC(C)Oc1ccc(CNC(=O)c2ccc(CN3CC(=O)N4CCCCC4C3=O)cc2)cc1 (stereo unspecified),–,–,–,·,–
OCC(S)CS (stereo unspecified),·,·,–,·,·
COc1ccc(-c2onc(C)c2C)cc1S(=O)(=O)N1CCN(c2cc(C)ccc2C)CC1,–,–,–,·,–
CSC1=NC(C(Cl)(Cl)Cl)N=C(c2ccc(C)cc2)N1 (stereo unspecified),-85.0,–,–,–,–
c1ccc2c(c1)oc1c(Nc3ccc4c(c3)OCO4)ncnc12,–,–,–,–,–
Cc1ccc(C(=O)CCC(=O)OCC(=O)Nc2nnc(-c3ccccc3)o2)cc1,-50.0,–,–,–,–
SMILES,D1 antag,D1 PAM,D3 ag,D3 antag,D1 ag
Oc1ccc(/C=C/c2ccc3ccccc3n2)cc1,–,–,–,–,–
CCC(Sc1nc2cc(OC)c(OC)cc2c(=O)n1CCc1ccc(OC)c(OC)c1)C(=O)NCCOC (stereo unspecified),-30.1,–,–,–,–
O=C(NCCN1CCN(c2ccccc2)CC1)C1CCN(S(=O)(=O)N2CCOCC2)CC1,–,–,63.2,–,–
S=C1NC[C@H](Cc2ccccc2)N1CC1CCN(CCCCc2ccccc2)CC1,·,·,–,-93,·
COc1ccc(Nc2ncc(C(=O)Nc3cccc(OC)c3)c3ccccc23)cc1,–,–,–,·,–
CCc1ccc2c(CN3CCN(S(=O)(=O)c4cccs4)CC3)cc(=O)oc2c1,–,–,–,-75,–
O=C1Cc2cc(NS(=O)(=O)c3cc(F)ccc3F)cc3c2N1CCC3,-60,–,–,–,–
O=C(NCc1ccccc1)C1CCN(C(=O)c2cnn(-c3ccccc3)c2-n2cccc2)CC1,–,–,–,·,–
CCN1CCN(C(c2ccc(Cl)cc2)c2c(O)cc(C)n(CCOC)c2=O)CC1 (stereo unspecified),-39,–,–,·,–
Nc1cc(C(Cl)=C(Cl)Cl)c(S(N)(=O)=O)cc1S(N)(=O)=O,-33,–,–,–,–
Cc1cccc(C(=O)NC(=S)Nc2ccccc2C(F)(F)F)c1,–,–,–,–,–
O=C(NCCCN1CCc2ccccc2C1)C1CCN(S(=O)(=O)N2CCC3(CC2)OCCO3)CC1,–,–,–,-64.8,–
COc1cccc(OCC(O)CN2CCN(c3ncccn3)CC2)c1 (stereo unspecified),–,–,–,–,–
CCC(C)(C)OC(=O)N[C@@H](Cc1c[nH]c2ccccc12)C(=O)N[C@@H](CCSC)C(=O)N[C@@H](CC(=O)O)C(=O)N[C@@H](Cc1ccccc1)C(N)=O,·,·,–,·,·
COc1ccc(CCNC(=O)C2CCC(=O)N2CCc2ccccc2)cc1OC (stereo unspecified),-32.5,–,–,–,–
CCN1CCCC1CN(Cc1cc2ccc(C)cc2[nH]c1=O)C(=S)Nc1ccc(OC)cc1 (stereo unspecified),–,–,–,-63.9,–
CC(C)(C)NC(=O)CN(c1cccc([N+](=O)[O-])c1)S(=O)(=O)c1ccccc1,–,–,–,–,–
Cc1cc(C)c(CN2CCN(C(=O)Cn3cnc4c(NCc5ccccc5)ncnc43)CC2)c(C)c1,·,·,31,–,·
CCc1ccc(CN(Cc2cn[nH]c2-c2ccc(OC)cc2)C(=O)Nc2cc(Cl)ccc2OC)cc1,-62,–,–,·,–
CCN(CCO)Cc1csc2ccccc12,-38,–,–,–,–
CCN(CC)c1ccc(NC(=O)CN2CCN(S(=O)(=O)c3ccc(C(C)C)cc3)CC2)cc1,–,–,–,·,–
COc1ccc(CNC(=O)COC(=O)c2n[nH]c3ccccc23)cc1,–,–,–,–,–
Cc1ccc2c(c1)C(c1ccc(F)cc1)N(C(=O)C(C)C)CC(=O)N2 (stereo unspecified),–,–,–,·,–
Cc1ccc(C(=O)/C=C/N(C)C)o1,–,–,–,–,–
CCOC(=O)c1cnc2ccc(OCC)cc2c1NCc1cccnc1,–,–,–,–,–
SMILES,D1 antag,D1 PAM,D3 ag,D3 antag,D1 ag
O=[N+]([O-])c1ccc(N2CCNCC2)cc1Sc1nc2ccccc2[nH]1,–,–,–,-66,–
Cc1ccc(S(=O)(=O)Nc2ccc3c(c2)nc(CCN2CCCC2)n3C)cc1,–,–,–,-57.3,–
COCCN=c1scc(-c2cccs2)n1/N=C/c1ccc(O)c(O)c1O,–,–,89.6,–,–
Nc1c(C(=O)NCCc2ccccc2)nnn1CC(=O)Nc1ccc(Cl)cc1,–,–,–,·,–
CCOC(=O)[C@H](CCc1ccccc1)N[C@@H](C)C(=O)N(CC(=O)O)C1Cc2ccccc2C1,·,·,–,·,·
Cc1[nH]c2ccccc2c1/C=N/Nc1ccc([N+](=O)[O-])cc1,–,–,–,?,125
Cc1ccc(Nc2nc(-c3sc(C)nc3C)cs2)cc1,–,–,–,–,–
